Growth data for 82 molecules are collected here from PubChem BioAssay (NCI).

The subject of the assay is MDA-MB-468 breast. Description: NCI-60 one-dose screen, 48 h (100 = growth as untreated, 0 = no growth, -100 = all killed). Particulars: 10 µM unless noted.

“And” between values parts separate entries of the source, which are not always exact repeats. Equal entries are not always repeated. About 83,000 compounds went through this panel and 20% of them were active in at least one assay; those are over-represented in the sample as a whole.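 Compound tested at a single concentration for 48 hours in 96-well plates; a percent growth value below 10 was scored as active.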 Unmarked numbers belong to inactive results. The source made the active and inactive calls.

Turning to `CN1CCN(c2ccc(NC(=O)c3cncnc3Nc3ccc(OCc4cccc(F)c4)c(Cl)c3)cc2)CC1`, the growth is 71.8%.

For the molecule `O=C1/C(=C/c2ccccc2O)C(=S)SN1Cc1ccco1`, the growth is 64.7%. The same measure for `Cc1nc(-c2ccccc2)cc2c(O)c(C(=O)NN)[nH]c(=O)c12`: 116%; for `COC(=O)c1ccc(NC(=O)CSc2nc3ccccc3c(=O)n2-c2ccccc2)cc1`: 104%; for `CCC12CCC[N+]3([O-])CCC4(C(=Nc5ccccc54)C(O)(C(=O)OC)C1)C23` (configuration not stated): 112%.

With `O=c1cc(N/N=C/c2ccc(F)cc2)c2cc(Cl)ccc2[nH]1`, the growth was 73%. The same measure for `CCCCCCCCN(CCCCCCCC)C(=N)c1ccnc2ccccc12`: -75.5% (active); for `Oc1[nH]c2ccc(Cl)cc2c1/C=c1/ccc2c(c1)N=C(c1cccs1)N=2`: 55.2%; for `COc1ccc(N(Cc2cc(OC)c(OC)c(OC)c2)C2OC(=O)c3ccccc32)cc1` (configuration not stated): 24.2%. Then `COc1ccc2c(c1)C(c1cc(OC)c3c(c1)OCO3)C1=C(COC1=O)N2` (configuration not stated), with -14.4% (active); and `COc1ccc(/C=C2\COc3ccc(O)cc3C2=O)cc1`, with 85.7%; and `N/C(=N\c1nc2ccccc2[nH]1)NC(=O)Cc1cccc2ccccc12`, with 79.8%. Then `O=C(CN1C=NC2C(N3CCOCC3)=NC=NC21)c1cccc2ccccc12` (configuration not stated), with 85.9%; and `CNC(=O)c1cc(Oc2cccc3nc(NC(=O)Nc4cc(C(F)(F)F)cc(C(F)(F)F)c4)ccc23)ccn1`, with 32%; and `CN1CCN(c2nc(NCCNc3ccnc4cc(Cl)ccc34)c3ccccc3n2)CC1`, with -51.6% (active). With `CCOC(=O)c1cc2c(n1Cc1ccccc1)-c1oncc1CC2`, the growth is 40.1%. Then `Cc1cc(C#Cc2ccc(C(C)(C)C)cc2)ccc1-n1c(/C=C/c2c(Cl)cccc2Cl)nc2ccccc2c1=O`, with 91.1%; and `O=C(Nc1ccc(C2=NCCCN2)cc1)Nc1ccc(C2=NCCCN2)cc1`, with 42.2%; and `Cc1ccccc1[P+](Cc1ccccc1)(c1ccccc1)c1ccccc1`, with -14.4% (active).

`O=C(/C=C/c1c(-c2ccccc2)[nH]c2ccccc12)S(=O)(=O)c1ccccc1`: the growth was 18.7%.

On to `COc1cc(/C=C/C(=O)c2ccccc2)cc(OC)c1OC`, for which the growth was 64.7%.

For the molecule `NC(=S)N/N=C\c1nccc2c(N)cccc12`, the growth is -18.6% (active). Consider `ClC/C=C/CSc1ncnc2nc[nH]c12`, for which the growth is 103% and 127%. Then `CC1CCCC(C(=O)O)C1C(=O)O` (configuration not stated), with 97%; and `O=c1n(Cc2ccc3ccccc3c2)ccn1Cc1ccc2ccccc2c1`, with 94.3%; and `Cn1c2ccccc2c2nnc(NCCCCO)nc21`, with 95.8%. The same measure for `CC1=NN(c2nc(-c3ccc(Cl)cc3)c(C#N)c(N3CCOCC3)n2)C(=O)C1`: 98.3%; for `O=C(/C=C\c1ccc(NCc2ccc(C(=O)O)cc2)cc1)CCl`: 76.7%. `N#Cc1ccc(S(=O)(=O)Nc2ccc(-c3cnc(N)[nH]3)cc2)cc1`: the growth is 97.7%. The same measure for `COc1cc(C2CC(c3ccc(C)cc3)=NN2C(C)=O)ccc1Oc1ccnc2cc(Cl)ccc12` (configuration not stated): 78.6%; for `CCNCCNc1c(C)c(-c2ccc(C(F)(F)F)cc2)c(C#N)c2nc3ccccc3n12`: 56.1%. The same measure for `O=C(N/N=C/c1cccc(O)c1O)c1ccccc1`: -12.6% (active); for `COc1ccc(Nc2ncccc2C(=O)NCc2cn(Cc3cc(OC)cc(OC)c3)nn2)cc1`: 103%. The same measure for `CC(=N\N=C(N)N)/C(=N/N=C(N)N)c1ccccc1`: 39.6%; for `COc1cc(-c2cc3cc(O)ccc3oc2=O)cc(OC)c1OC`: 106%; for `COc1ccc(/C=N/C2=C(C#N)C(c3ccccc3)c3ccc4ccccc4c3O2)cc1` (configuration not stated): 17.9%. On to `O=[N+]([O-])CC(c1ccccc1)c1c[nH]c2ccccc12` (configuration not stated), for which the growth was 22.7%.

As to `CC(CCC(=O)O)[C@H]1CCC2C3C(=O)C[C@@H]4CC(=O)CC[C@]4(C)C3CC(=O)[C@@]21C` (some centres not stated), the growth is 112%. For `N#CSc1cc(S(N)(=O)=O)ccc1N`, the growth is 105%.

Regarding `O=C(Nc1ccc(Cl)cc1)Nc1nc2ccc([N+](=O)[O-])cc2s1`, the growth was -36.7% (active). The same measure for `O=C(O)c1nc(-c2ccccc2)oc1N1CCOCC1`: 99.8%; for `Nc1nc(N)c2c(n1)NC(c1sc(Cl)nc1Cl)CC(c1ccc3c(c1)OCO3)=N2` (configuration not stated): -13.3% (active); for `Cc1cccc2nc3c(n12)C(=O)C(=O)c1ccccc1-3`: 79.9%.

Consider `N#CCC1CCCC1`, for which the growth is 97.4%. Then `Cn1cc(-c2csc(-c3cn(CCCN4CCCCC4)c4ccc(F)cc34)n2)c2cccnc21`, with 91.7%. On to `CC(C)(C)n1cc(-c2ccnc(NCCCNS(=O)(=O)c3cccc(F)c3)n2)c(-c2ccc(Cl)c(O)c2)n1`, for which the growth was 104%.

Take `COc1cccc(/C=C2/C(=O)N(Cc3ccco3)SC2=S)c1OC`: the growth was 76%. For `Clc1ccc(-c2nc(-c3cccs3)no2)c(Cl)c1`, the growth is 8.37% (active).

Turning to `CC(=O)Nc1ccc(O)c(C)c1`, the growth was 111%. The same measure for `CC(=O)Nc1ccc(NC(C)=O)c2c1C(=O)c1ccccc1C2=O`: 107%; for `C/C(=N\NC(=S)Nc1ccc(Br)cc1)c1cc2ccccc2oc1=O`: -23.5% (active). Then `C=C(C)[C@@H]1CC[C@]2(C(=O)NCC(=O)OC)CC[C@]3(C)[C@H](CC[C@@H]4[C@@]5(C)Cc6c([nH]c7ccccc67)C(C)(C)[C@@H]5CC[C@]43C)[C@@H]12`, with 55.1%; and `CCN(CC)CCOc1ccc(/C=N/Nc2nc3c([nH]2)c(=O)n(C)c(=O)n3C)cc1`, with 102% and 121%; and `COC(=O)CCc1n(Cc2ccc3ccccc3c2)c2ccccc2[n+]1Cc1ccc2ccccc2c1`, with -15% (active). Then `C=CCNCCN1C(=O)c2ccc3c4c(ccc(c24)C1=O)C(=O)N(CCNCC=C)C3=O`, with -89.1% (active); and `CCCCn1c(C)nc2cc(Nc3nc(Cl)nc4nc[nH]c34)ccc21`, with 44.3%; and `COc1ccc(C2C(C#N)=C(N)Oc3n[nH]c(-c4cccs4)c32)cc1I` (configuration not stated), with 86.8%. Regarding `COc1ccc(C2C(C#N)=C(N)Oc3c2sc2ccc(C)cc32)cc1` (configuration not stated), the growth was -13.2% (active).

On to `Oc1ccccc1/C=N/NC(=S)NC1CC2C=CC1C2` (configuration not stated), for which the growth was 73.1%.

As to `CCCCCCCCCCCCCCCc1cc(O)ccc1[N+](=O)[O-]`, the growth is 111%. Then `CC(=O)n1cc(C=O)c2ccccc21`, with 112%; and `O=C(Nc1ccc(I)cc1F)c1cc(F)ccc1O`, with -3.61% (active); and `Cc1nccc2c3ccc(OCc4cn(-c5ccccc5)nn4)cc3n(CCCc3ccccc3)c12`, with 49%. Then `COc1ccc(C(=O)/C=C/C23c4ccccc4C(c4ccccc42)C2C(=O)NC(=O)C23)cc1` (configuration not stated), with 98.7%; and `CC(=O)Nc1ccc(CC[C@H]2CCC/C=C/[C@@H]3C[C@H](O)C[C@H]3[C@H](O)/C=C/C(=O)O2)cc1`, with -23.5% (active). As for `CNC(=O)c1cc(Oc2cccc3nc(Nc4ccc(Oc5ccccc5)cc4)ccc23)ccn1`, the growth is 63.7%.

For `CCOC(=O)C1=C(C)N=C2SC=C(c3ccccc3)N2[C@H]1c1cn[nH]c1-c1ccc(Cl)cc1`, the growth was 22.4%.

Turning to `COc1cccc(NC(=O)c2sc3nc(C)c(C(C)=O)cc3c2N)c1`, the growth is -14.8% (active). Then `O=Cc1ncc(-c2ccc(C(F)(F)F)cc2)c(NC2CCCCCC2)n1`, with 2.41% [100 µM] (active). The same measure for `CCN(CC)CCOc1ccc(/C(=C(\C)Cc2ccc(OC)cc2)c2ccc(O)cc2)cc1`: -18.7% (active); for `O=C(Nc1ccc(-n2cc(-c3ccncc3)c(-c3ccc(Cl)c(O)c3)n2)cc1)Nc1cc(C(F)(F)F)cc(C(F)(F)F)c1`: 13.9%.

Turning to `CCCNNC(=O)c1ccc(-c2ccc(NC(=O)CCCCCCC(=O)N[C@H](C(=O)N3C[C@H](O)C[C@H]3C(=O)N[C@@H](C)c3ccc(-c4scnc4C)cc3)C(C)(C)C)cc2)cc1`, the growth was -10.1% (active).

Consider `COc1ccc2[nH]c(C(=O)N3CCN(C(=O)OCc4ccc5c(Br)cc(Br)c(O)c5n4)CC3)cc2c1`, for which the growth is -80.5% (active). Regarding `CC1=NN(C(=O)c2nn(-c3ccc(Cl)cc3)cc2O)C(=O)C1`, the growth was 54.6%. Then `COC(=O)C1C2CC3c4[nH]c5cc(OC)ccc5c4CCN3CC2CC(OC2CCCCO2)C1OC` (configuration not stated), with 95.5%; and `CO[C@H]1C[C@@H]2CC[C@@H](C)[C@@](O)(O2)C(=O)C(=O)N2CCCC[C@H]2C(=O)O[C@H]([C@H](C)C[C@@H]2CC[C@@H](OCCO)[C@H](OC)C2)CC(=O)[C@H](C)/C=C(\C)[C@@H](O)[C@H](OC)C(=O)[C@H](C)C[C@H](C)\C=C/C=C/C=C/1C`, with 26.9%; and `O=C(CSc1nccc(Nc2cccc3ccccc23)n1)c1ccc(Cl)cc1`, with 98.5%. The same measure for `Cc1csc(Nc2nc(-c3ccc(Cl)cc3)nc(C(Cl)(Cl)Cl)n2)n1`: 9.54% (active); for `CC[C@@H](C(=O)[C@H](C)[C@H](O)[C@@H](C)[C@H]1O[C@H]([C@@H](CC)C(=O)N(CC)CC)CC[C@H]1C)C1O[C@]2(C=C[C@@H](O)[C@]3(CC[C@@](C)([C@H]4CC[C@](O)(CC)[C@H](C)O4)O3)O2)[C@H](C)C[C@@H]1C` (some centres not stated): -18.3% (active). The same measure for `CCN1C(=O)N(CC)C2Nn3c(s/c(=C4\C(=O)N(CC(C)C)c5ccccc54)c3=O)=NC21` (configuration not stated): 15.8%; for `O=C(CCl)NCCNc1nccc(Nc2ccc(S(=O)(=O)Nc3ccccn3)cc2)n1`: 21.1%. For the molecule `C/C(=N/NC(=O)Cn1c2ccccc2c2ccncc21)c1cccs1`, the growth was 105%.
